Screens (PubChem BioAssay)
ADAM10 inh = human ADAM10 inhibitors, primary screen, biochemical, QFRET, HTS. Disintegrin and metalloproteinase domain-containing protein 10 (Homo sapiens), O14672. recombinant ADAM10, EDANS/DABCYL FRET peptide cleavage, 3 h. inhibition, % at 7 µM. 0.62% of 370,000 active;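 active = inhibition above a per-campaign cutoff equal to the mean of compounds falling between control-based bounds plus 3 SD, cut at about 20% in these data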
ADAM17 inh = ADAM17 inhibitors, primary screen, biochemical, QFRET; Disintegrin and metalloproteinase domain-containing protein 17 (Homo sapiens), P78536; recombinant ADAM17, EDANS/DABCYL FRET peptide cleavage; inhibition, % at 6.95 µM; 0.83% of 370,000 active; AID 720648, 2013;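 active = inhibition above the mean of compounds lying between control limits plus 3 SD, set per campaign, cut at about 8.5% in these data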
aDG glyco up = activators of alpha-DG glycosylation, primary screen, uHTS, Pro5-aDG cells, AlphaScreen. activation, % at 10 µM. 0.22% of 360,000 active. AID 624168, 2012. alpha-DG glycosylation AlphaScreen (IIH6); 0% Pro5, 100% B10-LARGE cell signal;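 active = activation of at least 8% versus controls, or a plate z-score of at least 8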;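 note: Pro5 are CHO cells carrying HIG-tagged alpha-DG that lacks glycosylation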
FAS TE block = FAS thioesterase domain inhibitors, primary screen, biochemical, fluorescence intensity, uHTS; Fatty acid synthase (Homo sapiens), P49327; recombinant FAS-TE, OMFH fluorogenic substrate, fluorescence endpoint; inhibition, % at 15 µM; 0.67% of 360,000 active; AID 602261, 2012;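 active = compounds whose normalised, plate-corrected inhibition of enzyme fluorescence in the single-dose primary screen is 50% or more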
GRIN3A LBD mod = binders of NR3A ligand-binding domain, primary screen, biophysical, differential scanning fluorimetry, uHTS; Glutamate receptor ionotropic, NMDA 3A (GRIN3A) ligand-binding domain; Tm shift relative to glycine control, % at 25 µM; NR3A LBD differential scanning fluorimetry, Tm shift; 0% = protein alone, 100% = glycine-bound protein; 2.5% of 340,000 active; AID 1259313, 2017;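 active = melting temperature shift of at least 10% of the positive control shift, at one fixed dose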
ADAM10 ctr = ADAM10 inhibitors, counter-screen for ADAM17 exosite inhibitor project, biochemical, FRET, human ADAM10; shares compounds with ADAM17 inh; recombinant ADAM10, EDANS/DABCYL FRET peptide cleavage, 3 h; inhibition, % at 6.95 µM; 47% of 2,900 active;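 active = mean inhibition over the triplicate runs exceeds the activity threshold set in the earlier primary screen, cut at about 20% in these data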
ADAM17 confirm = ADAM17 inhibitors, hit retest, confirmation, biochemical, QFRET peptide cleavage | shares compounds with ADAM17 inh | 65% of 2,900 active | AID 743257, 2014 | recombinant ADAM17, EDANS/DABCYL QFRET peptide cleavage | inhibition, % at 6.95 µM;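 active = mean inhibition across replicates above the hit cutoff set in the primary screen, cut at about 8.5% in these data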
Each line names hits and unclear results; the compound was inactive in the other large screens (follow-up assays come after a bar, where shown). Shown are actives, neighbours in structure and some others; about 4% of the full set was active somewhere.

CCCCCC[C@@H](CN(CCCC)S(C)(=O)=O)c1ccccc1	ADAM17 inh 55 (no result: aDG glyco up, FAS TE block, GRIN3A LBD mod) | ADAM10 ctr inactive | ADAM17 confirm inactive
O=C(c1ccc(F)cc1)N1CCN(C2CCC(c3ccccc3)CC2)CC1 (stereo not given)	none
CCOC(=O)c1ccc(Cl)c(NC(=O)c2ccc(-c3ccccc3)cc2)c1	none
Cc1ccc2nc3n(c(=O)c2c1)-c1ccc(Cl)cc1C(=O)NC3Cc1ccccc1 (stereo not given)	ADAM17 inh 11 (no result: aDG glyco up, FAS TE block, GRIN3A LBD mod) | ADAM10 ctr inactive | ADAM17 confirm inactive
CCOC(=O)C1=CCN(S(=O)(=O)c2ccc(C)cc2)C1c1ccc(CC)cc1 (stereo not given)	ADAM17 inh 8.8 (no result: GRIN3A LBD mod) | ADAM10 ctr 20 | ADAM17 confirm 16
CCOC(=O)C1=CCN(S(=O)(=O)c2ccccc2F)C1c1cccc(Br)c1 (stereo not given)	ADAM17 inh 9.2 (no result: GRIN3A LBD mod) | ADAM10 ctr inactive | ADAM17 confirm 9.5
COc1cc(C(=O)NCCOc2cccc3cccnc23)cc(OC)c1OC	none
Cc1cc(S(=O)(=O)N2CCC3(CC2)OCCN3S(=O)(=O)c2cccs2)ccc1F	ADAM17 inh 12 | ADAM10 ctr inactive | ADAM17 confirm 9.2
CC(C)(C)c1ccc(-c2nc(NCc3cccnc3)c3ccccc3n2)cc1	ADAM17 inh 13 | ADAM10 ctr inactive | ADAM17 confirm 12
CCCc1nnc(NC(=O)CN2CCOCC2)s1	none
COc1ccc(CNC(=O)C2CCN(C(=O)[C@@H](CC(C)C)NC(=O)OC(C)(C)C)CC2)cc1	ADAM17 inh 8.6 (no result: GRIN3A LBD mod) | ADAM10 ctr inactive | ADAM17 confirm inactive
COC(=O)N/N=C/c1cc([N+](=O)[O-])cc(Br)c1O	ADAM17 inh 11 | ADAM10 ctr inactive | ADAM17 confirm inactive
CC1CCN(C(=O)c2[nH]cnc2C(=O)NCc2ccccc2)CC1	none
O=[N+]([O-])c1cccc(/C=N/Nc2nc(N3CCOCC3)nc(N3CCOCC3)n2)c1	none
c1ccc(OCc2nn3c(-c4cccnc4)nnc3s2)cc1	none
COc1ccc(/C=C/C(=O)Oc2cccc(/C=N/NC(=O)c3cccc(F)c3)c2)cc1	none
Cc1ccccc1S(=O)(=O)N(C)C[C@H]1OCc2cn(nn2)CCCC(=O)N([C@@H](C)CO)C[C@@H]1C	none (no result: GRIN3A LBD mod)
CC(C)=CCc1c2c(c3occ(-c4ccc(O)c(O)c4)c(=O)c3c1O)C=CC(C)(C)O2	ADAM17 inh 11, GRIN3A LBD mod 27 | ADAM10 ctr inactive | ADAM17 confirm inactive
NC(Cc1ccc(F)cc1)c1csc(NC(=O)NC(c2ccccc2)c2ccccc2)n1 (stereo not given)	ADAM17 inh 8.8 (no result: GRIN3A LBD mod) | ADAM10 ctr 20 | ADAM17 confirm 9.3
c1ccc(-c2noc(-c3ccc4ccccc4c3)n2)cc1	none
NC(=O)CSc1nnc(COc2ccccc2)n1N	none
CCN(CC)S(=O)(=O)c1ccc(C(=O)OCn2nnc3ccccc3c2=O)cc1	ADAM17 inh 10 | ADAM10 ctr inactive | ADAM17 confirm inactive
Cc1cccc(-c2noc(-c3ccccc3C(=O)NCC3CCCO3)n2)c1 (stereo not given)	none
C=CCOC(=O)C1=C(C)N=C2SCCC(=O)N2C1c1ccc(OC(=O)c2ccco2)cc1 (stereo not given)	none
CN(C)c1ccc(NC(=O)/C=C/c2c(Cl)cccc2Cl)cc1	none
O=C(CCN1CCCC1Cc1ccccc1)c1ccc2c(c1)OCCO2 (stereo not given)	none
COc1ccc(CNC(=O)c2cc3ccccc3o2)cc1OC	none
CC1(O)N(Cc2ccccc2)C(=O)OC12CCCCC2 (stereo not given)	ADAM17 inh 9.1 | ADAM10 ctr inactive | ADAM17 confirm 14
COc1cccc(NC(=O)c2ccccc2-c2nc(-c3cccc(C)c3)no2)c1	ADAM10 inh 25, ADAM17 inh 9.6 | ADAM10 ctr 26 | ADAM17 confirm 15
COc1cc(S(=O)(=O)N2CCN(Cc3ccc4c(c3)OCO4)CC2)c(C)cc1C	none
COC(=O)C1=C(C)N(C)C(C)=C(C(=O)OC)C1c1ccc(F)c(Br)c1	none
COc1cccc2c1Oc1ncccc1N(C(=O)CCC(=O)NCc1ccccc1Cl)C2	none
CCO[C@@H]1OC(C(=O)N2CCN(Cc3ccc4c(c3)OCO4)CC2)=C[C@H](C2CC2)[C@H]1CCCO	none
COc1ccc(NC(=O)c2cc(-c3ccccc3OC)on2)cc1	none
O=C(N[C@H]1C/C=C\C[C@@H](CC(=O)N(CCO)Cc2ccccc2)C(=O)NC[C@H](c2ccccc2)OC1=O)OCC1c2ccccc2-c2ccccc21	ADAM17 inh 17 | ADAM10 ctr inactive | ADAM17 confirm inactive
CC(Sc1nnc(COc2ccccc2)n1Cc1ccccc1)C(=O)O (stereo not given)	none
Cc1cc(Cl)ccc1OCC(=O)NCCC(=O)O	none
O=C(NCc1ccccc1)C1=C[C@H](c2ccc(C(F)(F)F)cc2)C[C@H](OCc2ccc(CO)cc2)O1	ADAM17 inh 14 | ADAM10 ctr inactive | ADAM17 confirm inactive
COc1ccccc1NS(=O)(=O)c1cc(NC(=O)Nc2ccccc2)ccc1N1CCCCC1	ADAM17 inh 8.8, GRIN3A LBD mod 20 | ADAM10 ctr inactive | ADAM17 confirm inactive
CC(C)(C)OC(=O)C[C@@H]1C/C=C\C[C@H](CC(=O)N[C@H](CO)Cc2ccccc2)C(=O)N2CCC[C@H]2COC1=O	ADAM17 inh 9.2 | ADAM10 ctr inactive | ADAM17 confirm 11
COc1cc2c(cc1NC(=O)c1ccc(C(C)(C)C)cc1)CCCC2	none
C[C@@H]1CC=C[C@@H]2[C@H]1C(=O)N(Cc1ccccc1)[C@H]2c1cccc(Br)c1	ADAM17 inh 8.6 | ADAM10 ctr inactive | ADAM17 confirm 10
CN(C(=O)C1Cc2c(-c3ccccc3Oc3ccccc3)ccnc2O1)c1ccccc1 (stereo not given)	none (no result: GRIN3A LBD mod)
O=C(CSc1nnc(SCc2cccc3ccccc23)s1)N/N=C/c1c[nH]c2ccccc12	ADAM17 inh 12, GRIN3A LBD mod 22 | ADAM10 ctr inactive | ADAM17 confirm 9.9
COc1ccccc1NC(=O)Cn1nc(-c2ccc(Cl)cc2)c2ccccc2c1=O	ADAM17 inh 8.7 | ADAM10 ctr inactive | ADAM17 confirm 14
O=C(OC1CCCCC1)c1ccc(NC(=O)c2ccco2)cc1	ADAM17 inh 12 | ADAM10 ctr 21 | ADAM17 confirm 12
